Reference: PubChem BioAssay AID1159580 (chemical genetic matrix, 2015)
Screen size: about 5,500 compounds; about 2,000 (36%) were called active. About 18% were inconclusive and are not listed. Cut-off read from the data, not from the text of the source: active = normalized growth mostly below about 0.91 (no sharp cut-off); inconclusive = no clear call, values can overlap the other calls; inactive = mostly above about 0.92. The list shows a part of the results.

Experiment: chemical genetic growth profiling, strain panel (AID 1159580);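 note: tested at 20 µM; growth read once vehicle control cultures reached saturation at 30 °C; 1 = growth at the plate median or of vehicle wells; lower values mean less growth of the strain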
Conditions: S. cerevisiae deletion strains, growth OD

Measured: normalized growth

COc1cc2c(cc1OC)-c1c(oc3cc(O)cc(O)c3c1=O)CO2
inactive: locus YAL021C, strain ccr4, stronger effect = lower value 1.02 | locus YAL026C, strain drs2, stronger effect = lower value 1.01 | locus YAL030W, strain snc1, stronger effect = lower value 1.01 | locus YBL061C, strain skt5, stronger effect = lower value 1.01 | locus YBR009C, strain hhf1, stronger effect = lower value 1.02 | locus YBR023C, strain chs3, stronger effect = lower value 1.02 | locus YBR171W, strain sec66, stronger effect = lower value 1.03 | locus YBR231C, strain swc5, stronger effect = lower value 1.02 | locus YBR279W, strain paf1, stronger effect = lower value 1.02 | locus YCL011C, strain gbp2, stronger effect = lower value 1.01 | locus YCL016C, strain dcc1, stronger effect = lower value 1.02 | locus YCL061C, strain MRC1, stronger effect = lower value 1.01 | locus YCL069W, strain vba3, stronger effect = lower value 1.01 | locus YCR088W, strain abp1, stronger effect = lower value 1.02 | locus YDL005C, strain med2, stronger effect = lower value 1.04 | locus YDL040C, strain nat1, stronger effect = lower value 1.01 | locus YDR001C, strain nth1, stronger effect = lower value 1.01 | locus YDR069C, strain doa4, stronger effect = lower value 1.02 | locus YDR137W, strain rgp1, stronger effect = lower value 1 | locus YDR159W, strain sac3, stronger effect = lower value 1.04 | locus YDR195W, strain ref2 1.04 | locus YDR297W, strain sur2, stronger effect = lower value 1.02 | locus YDR334W, strain swr1, stronger effect = lower value 1.01 | locus YDR335W, strain msn5, stronger effect = lower value 1.03 | locus YDR392W, strain spt3, stronger effect = lower value 1.01 | locus YEL003W, strain gim4, stronger effect = lower value 1.02 | locus YEL037C, strain rad23, stronger effect = lower value 1.01 | locus YEL061C, strain CIN8 (second series), stronger effect = lower value 1.01 | locus YER015W, strain faa2, stronger effect = lower value 1.02 | locus YER016W, strain bim1, stronger effect = lower value 1.01 | locus YER111C, strain swi4, stronger effect = lower value 1.03 | locus YER155C, strain BEM2 (second series), stronger effect = lower value 1.03 | locus YFR010W, strain ubp6, stronger effect = lower value 1.02 | locus YGL167C, strain pmr1, stronger effect = lower value 1.02 | locus YGL173C, strain kem1, stronger effect = lower value 1.03 | locus YGL227W, strain vid30, stronger effect = lower value 1.03 | locus YGL240W, strain doc1, stronger effect = lower value 1.02 | locus YGL253W, strain hxk2, stronger effect = lower value 1.02 | locus YHR013C, strain ard1, stronger effect = lower value 1.01 | locus YHR027C, strain rpn1, stronger effect = lower value 1.03 | locus YHR030C, strain SLT2, stronger effect = lower value 1.05 | locus YHR079C, strain IRE1, stronger effect = lower value 1.04 | locus YHR142W, strain chs7, stronger effect = lower value 1.01 | locus YJL092W, strain hpr5, stronger effect = lower value 1.02 | locus YJL095W, strain BCK1 (second series), stronger effect = lower value 1.01 | locus YJL095W, strain BCK1, stronger effect = lower value 1.05 | locus YJL115W, strain asf1, stronger effect = lower value 1.01 | locus YJL129C, strain trk1, stronger effect = lower value 1.03 | locus YJL154C, strain vps35, stronger effect = lower value 1.02 | locus YJL164C, strain tpk1, stronger effect = lower value 0.995 | locus YJL166W, strain qcr8, stronger effect = lower value 1.01 | locus YJL187C, strain SWE1, stronger effect = lower value 1.02 | locus YJR066W, strain TOR1, stronger effect = lower value 0.999 | locus YKL160W, strain elf1, stronger effect = lower value 1.02 | locus YKR026C, strain gcn3, stronger effect = lower value 1.02 | locus YKR091W, strain srl3, stronger effect = lower value 1.02 | locus YLL001W, strain dnm1, stronger effect = lower value 1.02 | locus YLL026W, stronger effect = lower value 1.01 | locus YLL041C, strain sdh2, stronger effect = lower value 0.973 | locus YLR027C, strain aat2, stronger effect = lower value 1.01 | locus YLR113W, strain HOG1, stronger effect = lower value 1.08 | locus YLR221C, strain rsa3, stronger effect = lower value 1.02 | locus YLR258W, strain gsy2, stronger effect = lower value 1.02 | locus YLR262C, strain YPT6 (second series), stronger effect = lower value 1.01 | locus YLR320W, strain mms22, stronger effect = lower value 1.03 | locus YLR342W, strain FKS1, stronger effect = lower value 1.02 | locus YLR357W, strain rsc2, stronger effect = lower value 1.01 | locus YLR370C, strain arc18, stronger effect = lower value 1.02 | locus YLR384C, strain iki3, stronger effect = lower value 1.03 | locus YML120C, strain ndi1, stronger effect = lower value 1.01 | locus YMR058W, strain fet3, stronger effect = lower value 1.02 | locus YMR125W, strain sto1, stronger effect = lower value 1.02 | locus YMR129W, stronger effect = lower value 1.02 | locus YMR205C, strain PFK2, stronger effect = lower value 1.02 | locus YMR231W, strain pep5, stronger effect = lower value 1.02 | locus YNL071W, strain lat1, stronger effect = lower value 1.01 | locus YNL183C, strain NPR1, stronger effect = lower value 0.988 | locus YNL209W, strain ssb2, stronger effect = lower value 1.02 | locus YNL248C, strain rpa49, stronger effect = lower value 1.02 | locus YNL322C, strain KRE1 (second series), stronger effect = lower value 1.02 | locus YNR049C, strain mso1, stronger effect = lower value 1.02 | locus YOR001W, strain rrp6, stronger effect = lower value 1.04 | locus YOR070C, strain gyp1, stronger effect = lower value 1.02 | locus YOR080W, strain dia2, stronger effect = lower value 1.02 | locus YOR083W, strain WHI5, stronger effect = lower value 1 | locus YOR106W, strain vam3, stronger effect = lower value 1.05 | locus YOR231W, strain MKK1, stronger effect = lower value 1.05 | locus YOR265W, strain rbl2, stronger effect = lower value 1.01 | locus YOR270C, strain vph1, stronger effect = lower value 1.02 | locus YOR290C, strain snf2, stronger effect = lower value 1.02 | locus YPL051W, strain arl3, stronger effect = lower value 1 | locus YPL078C, strain atp4, stronger effect = lower value 1.02 | locus YPL106C, strain sse1, stronger effect = lower value 1.02 | locus YPL240C, strain hsp82, stronger effect = lower value 1.02 | locus YPL256C, strain CLN2, stronger effect = lower value 1.05
